Experimental data as given in PubChem BioAssay.
The source made the active and inactive calls.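 How the source made its calls, unless noted: active means fluorescence slope higher than the sample average by over 3 SD (cut at about -0.22 in these data, passing the limit was not always enough); inactive means the rest.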

Assays:
[1] = inhibitors of TNFa-induced NFkB p65 translocation, primary screen, imaging, HUVEC, MLSMR starter and 10KST1 sets (AID 438;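 active means inhibition above 20% together with a positive visual image hit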;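 further: compound added about 3h40 before a 20 min TNFalpha stimulation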;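 on inhibition: signal is the nuclear over cytoplasmic p65 intensity ratio per well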); settings: HUVEC TNFa-induced p65 nuclear translocation; cell count: measured here: nuclei count (cytotoxicity indicator), at 2.08 µM; inhibition: at 2 µM, stronger effect = higher value, 0% TNFa-plus-vehicle, 100% no-TNFa wells
[2] = reduction of polyQ htt aggregates in cells – imaging, exon1htt(103Q)mCFP cells, high-content imaging, primary screen (AID 483;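 active means visual image review flags a hit and inhibition of aggregation exceeds 20%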;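 further: compound exposure lasted 3 days before fixation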;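 on nuclei count: percent of the per-plate median nuclei count of sample wells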); settings: exon1htt(103Q)mCFP cell line, aggregate imaging, at 2 µM; inhibition of aggregation: stronger effect = higher value; nuclei count: measured here: cell count, toxicity
[3] = endothelial E-selectin expression blockers – imaging, HUVEC, immunofluorescence, MLSMR starter and 10KST1 sets, primary screen (AID 487;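 active means visually confirmed hit in the image check and inhibition above 20%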;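 on inhibition: signal is fraction of cell area covered by stained E-selectin grains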;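 on nuclei count: 100% = median nuclei count of all wells on the same plate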); settings: HUVEC TNFalpha-induced E-selectin immunofluorescence imaging, at 2 µM; inhibition: stronger effect = higher value; nuclei count: measured here: cell number, toxicity
[4] = molecular target: Voltage-gated potassium channel subunit beta-2 (Rattus norvegicus) (UniProt P62483); test: inhibitors of rat Kvbeta2 reductase activity – biochemical, NADPH fluorescence, primary screen (AID 622); settings: recombinant KvBeta, 4-cyanobenzaldehyde reduction, at 10 µM, stronger effect = higher value;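 further: slope of raw intensity against log time taken from 70 to 1610 s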
[5] = molecular target: Voltage-gated potassium channel subunit beta-2 (Rattus norvegicus) (UniProt P62483); test: enhancers of rat Kvbeta2 NADPH turnover – biochemical, NADPH fluorescence, primary screen (AID 623;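 active means NADPH fluorescence slope more negative than the mean of all samples by about 3 SD, 99.7% confidence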;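 further: fluorescence intensity change per second fitted from 20 to 320 s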); settings: Recombinant KvBeta, NADPH fluorescence decrease slope, 10 min; at 10 µM; stronger effect = lower value
[6] = molecular target: Alpha-2C adrenergic receptor (Homo sapiens) (UniProt P18825); test: compounds altering alpha2C-coupled GIRK flux – cell-based, HEK293 alpha2C/GIRK1/2, thallium flux, primary screen (AID 624;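 active means fluorescence slope after compound addition differing from the mean of all screened samples at 99.7% confidence, in either direction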;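 further: slope of fluorescence ratio to pre-addition baseline per second over 15 to 24 s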); settings: thallium flux BTC fluorescence, at 10 µM, actives lie on both sides
[7] = blockers of RIG-like receptor reporter activation – cell-based, Sendai virus stimulus, luciferase, 10K MLSCN set, TLR/RLR signaling modifier project, primary screen (AID 602276;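 active means inhibition at or above 50% at 10 µM; inactive means inhibition below 50%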;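 further: firefly luciferase from ISG56 promoter only with Renilla not read in this screen; 0% = Sendai virus plus DMSO and 100% = medium plus DMSO without virus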); settings: HEK293 RL24 IRF3 luciferase reporter, at 10 µM, stronger effect = higher value
[8] = TLR3 IRF3 reporter activation blockers – cell-based, poly I:C stimulus, luciferase, 10K MLSCN set, primary screen (AID 602277;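 active means inhibition of the reporter signal at or above 50%; inactive means inhibition below 50%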); settings: HEK293-TLR3 RL24 IRF3 luciferase reporter, at 10 µM, stronger effect = higher value

Chain of Voltage-gated potassium channel subunit beta-2 (Rattus norvegicus) (P62483 whole entry, looked up): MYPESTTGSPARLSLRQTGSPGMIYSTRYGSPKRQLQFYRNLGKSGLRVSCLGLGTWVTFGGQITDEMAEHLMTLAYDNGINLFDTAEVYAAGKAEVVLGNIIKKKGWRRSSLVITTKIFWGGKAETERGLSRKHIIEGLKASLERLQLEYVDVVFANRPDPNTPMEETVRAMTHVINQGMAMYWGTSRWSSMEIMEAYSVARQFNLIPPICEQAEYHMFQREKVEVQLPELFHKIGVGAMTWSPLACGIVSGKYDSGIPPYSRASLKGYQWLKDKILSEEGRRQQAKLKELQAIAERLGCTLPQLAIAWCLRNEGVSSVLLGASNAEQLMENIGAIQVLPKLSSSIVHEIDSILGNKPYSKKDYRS
Chain of Alpha-2C adrenergic receptor (Homo sapiens) (P18825 whole entry, looked up): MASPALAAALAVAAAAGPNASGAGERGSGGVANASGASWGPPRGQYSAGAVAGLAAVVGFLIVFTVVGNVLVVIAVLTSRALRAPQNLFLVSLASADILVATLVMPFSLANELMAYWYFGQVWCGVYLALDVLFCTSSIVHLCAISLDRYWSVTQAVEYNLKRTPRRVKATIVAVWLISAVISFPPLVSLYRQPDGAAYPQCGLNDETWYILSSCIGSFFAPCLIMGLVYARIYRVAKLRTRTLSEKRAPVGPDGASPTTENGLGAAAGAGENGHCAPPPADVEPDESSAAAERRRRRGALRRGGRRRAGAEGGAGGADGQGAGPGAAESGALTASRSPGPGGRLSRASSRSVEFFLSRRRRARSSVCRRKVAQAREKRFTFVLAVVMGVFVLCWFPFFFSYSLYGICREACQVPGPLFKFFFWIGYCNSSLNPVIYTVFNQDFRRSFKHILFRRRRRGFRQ

SMILES	cell count [1]	inhibition [1]	inhibition of aggregation [2]	nuclei count [2]	inhibition [3]	nuclei count [3]	fluorescence slope [4]	NADPH fluorescence slope [5]	slope [6]	inhibition [7]	inhibition [8]
COc1ccc(Cn2nnnc2C(c2cccs2)N2CCOCC2)cc1 (centres undefined)	572	-4.8% (inactive)	-10.4% (inactive)	98.8%	-10.4% (inactive)	114%	-0.419 (inactive)	1.2e-06 (inactive)	0.00389 (inactive)	-1.07% (inactive)	-0.428% (inactive)
CC1CCN(CCn2c(=S)[nH]c3ncccc3c2=O)CC1	508	7.1% (inactive)	-13.9% (inactive)	115%	-9.3% (inactive)	105%	-0.411 (inactive)	-3.5e-05 (inactive)	0.00346 (inactive)	10.2% (inactive)	26.9% (inactive)
O=S(=O)(Nc1ncccn1)c1ccc(Nc2ncnc3ccccc23)cc1	623	-16.4% (inactive)	-7.6% (inactive)	89.3%	-6% (inactive)	105%	-0.459 (inactive)	-4.3e-05 (inactive)	0.00604 (inactive)	-24.5% (inactive)	12.4% (inactive)
COc1cc(Br)cc(/C=N/c2ncn[nH]2)c1O	376	-8.7% (inactive)	-2.5% (inactive)	101%	-35% (inactive)	117%	-0.467 (inactive)	7.7e-05 (inactive)	0.00616 (inactive)	12.8% (inactive)	24.8% (inactive)
CCOc1ccc(-c2cc(C(=O)N3CCN(c4ccccn4)CC3)c3ccccc3n2)cc1	619	7.9% (inactive)	-11.8% (inactive)	86.4%	-19.3% (inactive)	111%	-0.473 (inactive)	-6.7e-06 (inactive)	0.00673 (inactive)	34% (inactive)	-64.8% (inactive)
COc1ccc(NC(=O)C2CCCN2S(=O)(=O)c2cccc3cccnc23)c(OC)c1 (centres undefined)	645	-8.6% (inactive)	2.8% (inactive)	77.7%	-59.6% (inactive)	103%	-0.626 (inactive)	2.3e-06 (inactive)	0.00652 (inactive)	1.34% (inactive)	38.4% (inactive)
CCn1nc(C(=O)OCC(=O)N2CCc3ccccc32)c2ccccc2c1=O	301	-8.8% (inactive)	4.1% (inactive)	68.3%	25.7% (inactive)	96.8%	-0.297 (inactive)	2.7e-05 (inactive)	0.00506 (inactive)	-3.24% (inactive)	13.2% (inactive)
CCS(=O)(=O)c1nc2ccccc2n1Cc1ccccc1Cl	689	-1.1% (inactive)	-10.2% (inactive)	115%	-31.4% (inactive)	109%	-0.542 (inactive)	-5.8e-06 (inactive)	0.0072 (inactive)	-0.827% (inactive)	18.9% (inactive)
Cc1ccc(N(C)C(=O)N2CCN(c3ccccn3)CC2)cc1	525	-0.8% (inactive)	30.2% (inactive)	59.5%	-41% (inactive)	97.6%	-0.59 (inactive)	-2.8e-05 (inactive)	0.00868 (inactive)	5.03% (inactive)	27.2% (inactive)
COC(=O)c1ccc(CSc2nnc(-c3ccncc3)o2)o1	612	-2.2% (inactive)	-8% (inactive)	139%	-31.9% (inactive)	114%	-0.596 (inactive)	-3.4e-05 (inactive)	0.00373 (inactive)	12% (inactive)	13.9% (inactive)
CCOC(=O)CN1C(=O)C(=O)c2cccc(C)c21	651	-4.4% (inactive)	-8.1% (inactive)	119%	-62.9% (inactive)	119%	-0.601 (inactive)	-4.5e-05 (inactive)	0.00699 (inactive)	15.4% (inactive)	34.9% (inactive)
Cc1ccccc1CSc1nnc(C)c(=O)[nH]1	600	1.1% (inactive)	-41.3% (inactive)	105%	-37.9% (inactive)	133%	-0.581 (inactive)	1.6e-05 (inactive)	0.00756 (inactive)	12.3% (inactive)	13.6% (inactive)
COc1cccc(C2C(C(N)=O)=C(C)Nc3nc(CCCO)nn32)c1OC (centres undefined)	480	5% (inactive)	11.5% (inactive)	102%	-24.5% (inactive)	94.1%	-0.455 (inactive)	-2.8e-05 (inactive)	0.00572 (inactive)	-11.2% (inactive)	7.06% (inactive)
CCOCCc1nnc(NC(=O)c2ccc(OC)c(OC)c2)s1	578	9.1% (inactive)	-18.6% (inactive)	97.6%	-94.6% (inactive)	154%	-0.515 (inactive)	-4.8e-05 (inactive)	0.00549 (inactive)	14.1% (inactive)	20% (inactive)
